Our source for the max response, Potency and outcome values is PubChem BioAssay (NCATS).

Inconclusive results are not listed. Values without a mark were called inactive. Active and inactive are the calls of the source. Calls follow the shape of the dose curve; as a rule, active = well fitted inhibition curve with a large enough effect; inconclusive = small, poorly fitted or top-dose-only effect; inactive = flat fitted curve, though single readings scatter.
% is scaled to controls: 0 for no effect and ±100 for the full control effect; potency is read from the fitted curve at half-maximal effect.

The first experiment deals with HaCat. The experiment in a line: Cytotoxic Profiling of Annotated Libraries Using Quantitative High-Throughput Screening (AID 1296008). Also: nearly all actives have a fitted effect of over 60% in size. Particulars: Five cell lines viability, CellTiter-Glo ATP luminescence, 48-72 h; max response: stronger effect = lower value. Summed up: (§1)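 Compounds were pin-transferred onto cells and incubated 48 or 72 hr at 37 degree Celsius, 95% humidity. CellTiter-Glo was added, plates sat 10 min at room temperature, then ATP-coupled luminescence was imaged as the viability read-out.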
In general terms: Cellular ATP, detected with luciferase, serves as a proxy for viable cell number.
`C/C=C/[C@@H]1C=C[C@@H]2C[C@H](C)CC[C@H]2[C@]1(C)/C(O)=C1/C(=O)[C@@H](CO)N(C)C1=O`: the max response is 3.96%. Take `CCc1cc2c(cc1CC)CC(NCC(O)c1ccc(O)c3[nH]c(=O)ccc13)C2` (centres undefined): the max response was 2.19%. Consider `O=C(NNc1nc2cc(F)ccc2n2cccc12)c1cnccn1`, for which the Potency was 3.26 µM (active).

On to `CNS(=O)(=O)c1ccccc1Nc1nc(Nc2ccc(N3CCN(C)CC3)cc2OC)ncc1Br`, for which the Potency is 3.26 µM (active). On to `CCC(C)CNCC(=O)N1CCc2sccc2C1COc1cccc(C)c1` (centres undefined), for which the max response was 1.97%. Still for that read-out and setting: with `CCC(C)CNCC(=O)N1CCC2SC=CC2C1COc1cccc(C)c1` (centres undefined) the figure was 3.39%. As to `CC(=O)Nc1nc(C)c(-c2nc(N3CCCC(O)C3)no2)s1` (centres undefined), the Potency is 4.11 µM (active). For `COc1c2c(nc3occc13)C(CC=C(C)C)(OC)C(O)CC2` (centres undefined), the max response was -1.05%.

`C=C1C(=O)O[C@@H]2/C=C(\C)CC/C=C(/C=O)[C@H](OC)[C@@H](OC(=O)C(C)C)[C@@H]12`: the molecule was called inactive. For `C=C(C)C1=C[C@@]2(C)C(=CC1=O)CC[C@@H](O)[C@@H]2C`, the call was inactive. As to `CCc1cccc(CC)c1-n1c(C=C(C)C)c(C(=O)N2CCNCC2)cc(-c2nc(-c3ccc(C(F)(F)F)cc3)cs2)c1=O`, the max response is -5.33%. The same measure, in the same setting: with `CC(F)(F)CN1CCOc2c(nn(-c3ccccc3Cl)c2-c2ccc(Cl)cc2)C1=O` the figure was -16.2%; with `COC(=O)c1cc(Br)cnc1N1CCC(NC2CCCCC2)C(O)C1` (centres undefined), -7.79%; with `COc1cc(CN(CCN)C(=O)c2cccs2)ccc1OCc1ccccc1`, -3.01%. Regarding `CCOc1cccc(NC(=O)c2ccc(N3CCCC3)c(C(F)(F)F)c2)c1`, the outcome was inactive. Regarding `COc1cc(O)c2c(c1)/C=C/C[C@H](O)[C@H](O)C(=O)/C=C\C[C@H](C)OC2=O`, the Potency was 9.2 µM (active). `Cc1ccccc1CN1CCn2c1nc1c(c2=O)CN(Cc2ccccc2)CC1`: the outcome was inactive. Regarding `C=C1C(=O)OC2/C=C(\CO)CC/C=C(\C=O)C(O)C(OC(=O)C(C)CC)C12` (centres undefined), the molecule was classed as inactive. In the case of `O=S(=O)(NCc1ccccn1)c1ccc(Br)c2ccccc12`, the max response is 1.53%. As for `CC1(C)OC[C@H](NC(=O)Nc2ccc(Br)cc2Br)[C@H](c2ccccc2)O1`, the max response is -5.94%. `COc1cccc(-c2cc(F)ccc2C2Cc3nc(N)nc(C)c3C(=O)N2)n1` (centres undefined): the Potency is 0.0461 µM (active). For the molecule `COc1cc2ncnc(Nc3ccc(F)c(Cl)c3)c2cc1O`, the Potency is 1.3 µM (active). With `O=C(NCCCNC(=O)c1ccc[nH]c1=O)c1cc(-c2ccccc2)on1`, the max response is -1.65%. As for `CC(=O)Nc1cccc(Nc2ncnc(N3CCC(OCc4ccc(OC(F)(F)F)cc4)CC3)n2)c1C`, the max response is -26.7%.

`Cc1c(OCc2cccc(-c3ccc(C(=O)O)cc3)c2)cc2c(c1C)C(=O)C(C1CCCC1)C2` (centres undefined): the max response is -12%. Same read-out and setting: the figure for `CC1(C)CC[C@]2(C(=O)O)CC[C@]3(C)C(=CCC4[C@@]5(C)C[C@@H](O)[C@H](O)[C@@](C)(CO)C5CC[C@]43C)[C@@H]2[C@@H]1O` (some centres undefined) is -17.5%. In the case of `CC(=O)OC1C(OC(=O)c2ccccc2)C2C(=C(C)CCC2(C)C)C23CCC(C)(C2)C(=O)CC13` (centres undefined), the max response is -3.85%. As to `COc1ccccc1OCCN1CC(COc2cccc3[nH]c4ccccc4c23)OCC1=O` (centres undefined), the result was inactive. With `O=C(NS(=O)(=O)c1ccc(Br)s1)c1ccc(Cl)cc1Cl`, the max response was 3.71%.

The next experiment deals with KB-3-1. The experiment is described as above. The conditions noted are these: Five cell lines viability, CellTiter-Glo ATP luminescence, 48-72 h; max response: stronger effect = lower value. Summed up:
as §1
For `C=C1C(=O)O[C@@H]2/C=C(\C)CC/C=C(/C=O)[C@H](OC)[C@@H](OC(=O)C(C)C)[C@@H]12`, the outcome was inactive. For `C=C(C)C1=C[C@@]2(C)C(=CC1=O)CC[C@@H](O)[C@@H]2C`, the outcome was inactive. As for `CCOc1cccc(NC(=O)c2ccc(N3CCCC3)c(C(F)(F)F)c2)c1`, the max response is -0.259%. In the case of `Cc1ccccc1CN1CCn2c1nc1c(c2=O)CN(Cc2ccccc2)CC1`, the max response was -11.6%. Turning to `C=C1C(=O)OC2/C=C(\CO)CC/C=C(\C=O)C(O)C(OC(=O)C(C)CC)C12` (centres undefined), the call was inactive. Regarding `COc1ccccc1OCCN1CC(COc2cccc3[nH]c4ccccc4c23)OCC1=O` (centres undefined), the max response was -7.07%.

A further experiment concerns NIH3T3. Described as above. The conditions noted are these: Five cell lines viability, CellTiter-Glo ATP luminescence, 48-72 h; max response: stronger effect = lower value. Summed up:
as §1
On to `CO[C@H]1O[C@@H]2O[C@@]3(C)CCC4[C@H](C)CCC([C@H]1C)[C@]42OO3` (some centres undefined), for which the molecule was called inactive. Regarding `C/C(=C/C=C\C=C\Cc1cnco1)[C@@H](O)C(C)(C)C(N)=O`, the max response was -15.3%.

For the molecule `COC(=O)C[C@H]1[C@]2(C)C3=C(C)[C@H](c4ccoc4)C[C@H]3O[C@@H]2[C@H](O)C2[C@](C)(C(=O)OC)C=CC(=O)[C@@]21C` (some centres undefined), the max response is 3.36%. For `Cc1noc(C)c1-c1cc(O)cc(C(O)c2ccccc2)c1` (centres undefined), the Potency was 10.3 µM (active). As for `O=C(NCCCN1CCOCC1)c1cnn2c(-c3ccccc3)cc(-c3ccccc3)nc12`, the max response is -12.1%. On the same count and under the same terms, the figure for `O=C(Nc1ccccc1)c1ccc(Nc2nnc(-c3ccc(O)cc3)c3ccccc23)cc1` is -26.5%. On to `CO[C@H]1[C@@H](O)[C@H](O[C@H]2CC[C@@]3(C)C(CCC4C3CC[C@]35COC6(COC(=O)C6)C3CCC45O)C2)O[C@@H](C)[C@@H]1OC1OC(CO)C(OC2OC(CO)C(O)C(O)C2O)C(O)C1O` (some centres undefined), for which the outcome was inactive.

With `CC(=O)NC(C)c1cnc(-c2cnc(Oc3ccc(OC(C)C)cc3)s2)s1` (centres undefined), the max response was 0.946%.

`CCOc1cc(C(C)(C)C)ccc1C1=NC(C)(c2ccc(Cl)cc2)C(C)(c2ccc(Cl)cc2)N1C(=O)N1CCN(CCCS(C)(=O)=O)CC1` (centres undefined): the Potency was 9.2 µM (active).

In the case of `NC(=O)CCCSc1nc(N)nc(-c2c(Cl)cc3c4c(cccc24)COC3)n1`, the Potency is 0.731 µM (active). As to `Nc1c(S(=O)(=O)c2ccccc2)c2nc3ccccc3nc2n1-c1ccc(F)cc1`, the call was inactive. `C/C=C/[C@@H]1C=C[C@@H]2C[C@H](C)CC[C@H]2[C@]1(C)/C(O)=C1/C(=O)[C@@H](CO)N(C)C1=O`: the call was inactive. `CCc1cc2c(cc1CC)CC(NCC(O)c1ccc(O)c3[nH]c(=O)ccc13)C2` (centres undefined): the max response is 2.82%. `O=C(NNc1nc2cc(F)ccc2n2cccc12)c1cnccn1`: the Potency is 4.11 µM (active). The same measure, in the same setting: the figure for `CNS(=O)(=O)c1ccccc1Nc1nc(Nc2ccc(N3CCN(C)CC3)cc2OC)ncc1Br` is 1.46 µM (active). Turning to `CCC(C)CNCC(=O)N1CCc2sccc2C1COc1cccc(C)c1` (centres undefined), the max response was -25.4%. The same measure, in the same setting: with `CCC(C)CNCC(=O)N1CCC2SC=CC2C1COc1cccc(C)c1` (centres undefined) the figure was -20.9%. Take `CC(=O)Nc1nc(C)c(-c2nc(N3CCCC(O)C3)no2)s1` (centres undefined): the Potency was 18.4 µM (active).

With `COc1c2c(nc3occc13)C(CC=C(C)C)(OC)C(O)CC2` (centres undefined), the max response is -1.61%. For `CCc1cccc(CC)c1-n1c(C=C(C)C)c(C(=O)N2CCNCC2)cc(-c2nc(-c3ccc(C(F)(F)F)cc3)cs2)c1=O`, the max response is -4.22%. As to `CC(F)(F)CN1CCOc2c(nn(-c3ccccc3Cl)c2-c2ccc(Cl)cc2)C1=O`, the max response was -14.8%. Take `COC(=O)c1cc(Br)cnc1N1CCC(NC2CCCCC2)C(O)C1` (centres undefined): the result was inactive. With `COc1cc(CN(CCN)C(=O)c2cccs2)ccc1OCc1ccccc1`, the max response is -11.2%. Take `COc1cc(O)c2c(c1)/C=C/C[C@H](O)[C@H](O)C(=O)/C=C\C[C@H](C)OC2=O`: the Potency was 5.8 µM (active). For the molecule `O=S(=O)(NCc1ccccn1)c1ccc(Br)c2ccccc12`, the max response is -0.344%. With `CC1(C)OC[C@H](NC(=O)Nc2ccc(Br)cc2Br)[C@H](c2ccccc2)O1`, the max response is 0.948%.

Turning to `COc1cccc(-c2cc(F)ccc2C2Cc3nc(N)nc(C)c3C(=O)N2)n1` (centres undefined), the Potency is 0.058 µM (active).

For `COc1cc2ncnc(Nc3ccc(F)c(Cl)c3)c2cc1O`, the result was inactive.

Turning to `O=C(NCCCNC(=O)c1ccc[nH]c1=O)c1cc(-c2ccccc2)on1`, the max response was 2.72%.

For `CC(=O)Nc1cccc(Nc2ncnc(N3CCC(OCc4ccc(OC(F)(F)F)cc4)CC3)n2)c1C`, the max response is -3.89%. Same read-out and setting: with `Cc1c(OCc2cccc(-c3ccc(C(=O)O)cc3)c2)cc2c(c1C)C(=O)C(C1CCCC1)C2` (centres undefined) the figure was -4.46%; with `CC1(C)CC[C@]2(C(=O)O)CC[C@]3(C)C(=CCC4[C@@]5(C)C[C@@H](O)[C@H](O)[C@@](C)(CO)C5CC[C@]43C)[C@@H]2[C@@H]1O` (some centres undefined), 4.68%; with `CC(=O)OC1C(OC(=O)c2ccccc2)C2C(=C(C)CCC2(C)C)C23CCC(C)(C2)C(=O)CC13` (centres undefined), -18.4%. Consider `O=C(NS(=O)(=O)c1ccc(Br)s1)c1ccc(Cl)cc1Cl`, for which the max response is -6.08%.
